Measured values published in the supplement of paper PMC7858590.
Values joined by “and” are separate entries in the source; they are usually repeats but may differ in a detail not shown here. Identical values can stand only once.

System: human monocyte-derived macrophages (polarized)
Assay: cell shape (eccentricity) Z-score vs DMSO control; higher = more elongated, M2-like morphology
Conditions: 5 µM; 24 h; macrophage state: M1-polarized (IFNg + TNFa), cytokines present during treatment
Description: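 Primary-screen hits were rescreened on polarized hMDMs with the differentiating cytokines (IL-4 + IL-13 or IFNg + TNFa) kept in the medium during treatment with compound at 5 uM for 24 h. The eccentricity Z-score vs DMSO wells is averaged over experiments.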

| SMILES | cell shape (Z-score) |
| --- | --- |
| CC1(C)C[C@@H]1C(=O)N/C(=C\CCCCSC[C@H](N)C(=O)O)C(=O)O | 5 |
| NC(N)=NCCNS(=O)(=O)c1cccc2cnccc12 | -4.47 |
| Nc1nc(Nc2ccc3c(c2)CCC(N2CCCC2)CC3)nn1-c1cc2c(nn1)-c1ccccc1CCC2 (stereo not given) | -4.94 |
| Nc1nc2ccc(OC(F)(F)F)cc2s1 | -5.46 |
| CCCCCCCCCc1ccc(OCCOCCOCCOCCOCCOCCOCCOCCOCCO)cc1 | 5.89 |
| COc1cc2ncn(-c3cc(OCc4ccccc4C(F)(F)F)c(C(N)=O)s3)c2cc1OC | 13.5 |
| C=C1CC[C@@H]2[C@](C)(CO[C@@H]3O[C@H](CO)[C@@H](O)[C@H](O)[C@H]3O)CCC[C@@]2(C)[C@@H]1CCC1=CCOC1=O | -4.62 |
| O=C(Nc1ccncc1)c1cc([N+](=O)[O-])ccc1Cl | 5.38 |
| C[C@H](CO)N1C[C@H](C)[C@H](CN(C)C(=O)Nc2cc(F)ccc2F)Oc2cc(C#CC3CCCC3)ccc2S1(=O)=O | -2.86 |
| CC(C)CNc1ccnc(NCc2csc(-c3ccccc3)n2)n1 | -11.9 |
| CCCCCCCCCCC(C)(C)C(=O)Nc1c(OC)cc(OC)cc1OC | -3.18 |
| C=CC(=O)N1CCC[C@@H](n2nc(-c3ccc(Oc4ccccc4)cc3)c3c(N)ncnc32)C1 | 6.69 |
| CCCCCCN(CCCCCC)C(=O)Cc1c(-c2ccc(F)cc2)[nH]c2ccccc12 | -4.11 |
| CCC1(C)CC(=O)NC1=O (stereo not given) | -7.19 |
| CC1CC(=O)c2c(ccc3c2C(=O)c2cccc(O)c2C3O)C1 (stereo not given) | -2.52 |
| O=C1c2ccccc2-c2n[nH]c3cccc1c23 | 9.54 |
| CC[C@]1(O)C[C@@H]2CN(CCc3c([nH]c4ccccc34)[C@@](C(=O)OC)(c3cc4c(cc3OC)N(C)[C@H]3[C@@](O)(C(=O)OC)[C@H](OC(C)=O)[C@]5(CC)C=CCN6CC[C@]43[C@@H]65)C2)C1 | 6.51 |
| Cc1ccc2c(=O)c3ccccc3n(CCCN)c2c1C | -0.216 |
| O=C(O)C[C@H](O)C[C@H](O)/C=C/c1c(C2CC2)nc2ccccc2c1-c1ccc(F)cc1 | 5.72 |
| CCN(CC)CCNC(=O)c1c(C)[nH]c(/C=C2\C(=O)Nc3ccc(F)cc32)c1C | 8.79 and 5.25 |
| c1ccc(-c2[nH]ncc2-c2ccnc3ccccc23)nc1 | 2.26 |
| Cc1ccc(S(=O)(=O)OCC(=O)Nc2ccc(C(=O)O)c(O)c2)cc1 | -2.63 |
| COc1ccc(OC)c(-c2nnc3n2N=C(c2ccc(OC)c(OC)c2)CS3)c1 | 13.8 |
| O=C(O)c1ccc2c(c1)nc(Nc1cccc(Cl)c1)c1ccncc12 | 9.47 |
| O=C(OC1C=C(CO)C2C(OC3OC(CO)C(O)C(O)C3O)OC=CC12O)c1ccc(O)cc1 (stereo not given) | 3.32 |
| C[C@@H](N)[C@H]1CC[C@H](C(=O)Nc2ccncc2)CC1 | 5.7 |

Same assay, conditions: 5 µM; 24 h; macrophage state: M2-polarized (IL-4 + IL-13), cytokines present during treatment

| SMILES | cell shape (Z-score) |
| --- | --- |
| COc1ccc(S(=O)(=O)N(C(C)=O)c2ccccc2/C=C/c2cc[n+]([O-])cc2)cc1 | -2.29 |
| C=C(NC(=O)C(=C)NC(=O)c1csc(C2=N[C@@H]3c4csc(n4)[C@H]4NC(=O)c5csc(n5)[C@H]([C@](C)(O)[C@@H](C)O)NC(=O)[C@H]5CSC(=N5)/C(=C/C)NC(=O)[C@H]([C@@H](C)O)NC(=O)c5csc(n5)[C@]3(CC2)NC(=O)[C@H](C)NC(=O)C(=C)NC(=O)[C@H](C)NC(=O)[C@H]([C@@H](C)CC)N[C@@H]2C=Cc3c([C@H](C)O)cc(nc3[C@H]2O)C(=O)O[C@@H]4C)n1)C(N)=O [Thiostrepton.2mM] | -5.55 |
| CC1=CC(=O)c2ccccc2C1=O | -2.13 |
| C=C1C(=O)O[C@H]2[C@H]1CC/C(C)=C/CC[C@@]1(C)O[C@@H]21 [Parthenolide] | -1.29 |
| CCCc1c(OCC(O)COc2ccc3c(=O)cc(C(=O)O)oc3c2CCC)ccc(C(C)=O)c1O (stereo not given) | -2.27 |
| OCCN(CCO)c1nc(N2CCCCC2)c2nc(N(CCO)CCO)nc(N3CCCCC3)c2n1 | 0.465 |
| Oc1ccc(-c2nc(-c3ccc(F)cc3)c(-c3ccncc3)[nH]2)cc1 | -2.38 |
| CCCCc1ccc2[nH]c(NC(=O)OC)nc2c1 | 0.889 |
| CC(=O)O[C@@H]1C[C@H]2C(C)(C)C(=O)C=C[C@]2(C)[C@H]2CC[C@@]3(C)[C@H](c4ccoc4)OC(=O)[C@H]4O[C@]43[C@@]21C | -8.96 |
| CC[C@@]1(O)C(=O)OCc2c1cc1n(c2=O)Cc2cc3c([N+](=O)[O-])cccc3nc2-1 | -14.4 |
| CC1(C)O[C@@H]2C[C@H]3[C@@H]4CCC5=CC(=O)CC[C@]5(C)[C@@]4(F)[C@@H](O)C[C@]3(C)[C@]2(C(=O)CCl)O1 | -13.7 |
| Cc1cc(C(C)(C)CC(C)(C)C)ccc1OCCOCC[N+](C)(C)Cc1ccccc1 | -3.9 |
| O=C1NC(=O)/C(=C/c2ccc3nccc(-c4ccncc4)c3c2)S1 | -2.56 |
| COCCCC/C(=N\OCCN)c1ccc(C(F)(F)F)cc1 | -6 |
